Laboratory results: the supplement of paper PMC6555819

Tests used:
Test in all cases: PBM binding z-score (relative to random genomic background probes); higher = stronger binding; sequences stand for … in GC…GCGATTGACAGCGTAGAATGAAGG
[1] = system: FXR:RXRa (NR concentration 270 nM, RXRa partner concentration 90 nM)
Outline: (§1)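 The probes on custom Agilent 4×180K protein-binding microarrays were double-stranded, with 34-nt variable regions bearing direct-repeat seeds, single-nucleotide variants, half-site ablations and random human genomic background sequences. Incubation lasted 1 h with ligand-free nuclear receptor dimers in PBS pH 7.4, 2% milk, 0.02% Triton X-100, 1 mM DTT, 0.2 mg/mL BSA and 0.4 mg/ml salmon testes DNA. Antibodies against each partner (one per run) detected bound dimers, and fluorescence scans were regression-normalized. Binding z-scores take the random background probes as reference.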

[2] = system: LXRa:RXRa (NR concentration 270 nM, RXRa partner concentration 90 nM)
Outline: as §1

[3] = system: LXRa homodimer (NR concentration 270 nM)
Outline: as §1

[4] = system: LXRb:RXRa (NR concentration 270 nM, RXRa partner concentration 90 nM)
Outline: as §1

[5] = system: LXRb homodimer (NR concentration 270 nM)
Outline: as §1

[6] = system: PPARa:RXRa (NR concentration 270 nM, RXRa partner concentration 90 nM)
Outline: as §1

[7] = system: PPARg:RXRa (NR concentration 180 nM, RXRa partner concentration 90 nM)
Outline: as §1

[8] = system: PPARg:RXRa 270nM:90nM, anti-RXR (NR concentration 270 nM, RXRa partner concentration 90 nM)
Outline: as §1

[9] = system: PPARg:RXRa 30nM:10nM, anti-RXR (NR concentration 30 nM, RXRa partner concentration 10 nM)
Outline: as §1

[10] = system: PPARg:RXRa 90nM:30nM, anti-RXR (NR concentration 90 nM, RXRa partner concentration 30 nM)
Outline: as §1

Row | Sequence | PBM binding z-score [1] | PBM binding z-score [2] | PBM binding z-score [3] | PBM binding z-score [4] | PBM binding z-score [5] | PBM binding z-score [6] | PBM binding z-score [7] | PBM binding z-score [8] | PBM binding z-score [9] | PBM binding z-score [10]
1 | TTACCAAGGTGAGCTGAGGTCGTTGTTCCAACTC | 1.49 | 1.3 | -0.412 | 0.784 | -1.32 | 1.75 | -0.301 | 1.01 | -0.393 | 0.445
2 | TCTTGTTGATCAAGCAGGTTAAGAAAGCCTGAGT | 0.36 | 0.33 | -0.00348 | 0.357 | -0.269 | 0.497 | -0.685 | 1.11 | 2.49 | 1.96
3 | TCTAGCAGGCCAGAGGGTCAATCAAGAGGTACGG | 1.44 | 1.33 | -0.494 | 1.43 | -1.31 | 2.66 | 1.61 | 3.01 | 2.27 | 2.91
4 | CCTTACGGGTCACGAGATTATAGCACGACGAGCG | 6.02 | 4.05 | 0.0796 | 3.37 | 0.00532 | 5.42 | 6.21 | 5.93 | 2.99 | 4.95
5 | TCTTGTAGATCAAAGGTTAAGAAAGCCGAAGCCT | 1.74 | 1.97 | -0.166 | 2.14 | -0.146 | 4.65 | 8.31 | 8.09 | 9.09 | 8.69
6 | TCATGTAGGTAAACAGGTGAAAGTCCGTAAGTTA | 0.441 | 0.537 | -0.185 | 0.487 | -0.709 | 2.46 | 3.06 | 3.74 | 3.38 | 3.64
7 | GTACCAAGGTGAATAGGTCGTTGGTGAGTAGGCG | 0.874 | 0.844 | -0.171 | 0.388 | -0.834 | 2.25 | 1.17 | 1.93 | 0.116 | 1.13
8 | CTTGAAAGGTCGGTTGAGGTGAGTATACGGATAA | 3.64 | 2.28 | -0.0492 | 2.52 | -0.354 | 3.43 | 0.512 | 1.27 | 0.216 | 0.942
9 | ATCGAAAGGTCGTGAGGTGAGAATACAGAAAGGC | 5.69 | 4.09 | 0.3 | 3.37 | 0.293 | 5.61 | 4.61 | 4.58 | 1.99 | 3.09
10 | TAGCCTAGGTCATTCAGGGGCCATTATAGAAAGC | 4.21 | 4.32 | 1.34 | 3.81 | 1.44 | 3.96 | 2.32 | 2.45 | 0.349 | 1.57
11 | CGTCCAAAGTCATAGGAGGTCAGTGAAGACAGAT | 2.25 | 4.11 | 1.4 | 2.44 | 0.026 | 2.82 | 0.638 | 0.912 | -0.0337 | 0.296
12 | CGAACTAGGTCATTGACAGGTCAGTGAATAGTAA | 4.77 | 4.22 | 2.06 | 3.2 | 0.218 | 5.01 | 7.86 | 6.55 | 3.81 | 6.32
13 | CCTGCTAGGTAATGGTCAGCTAATCTACAGTATG | -0.151 | -0.438 | -0.575 | -0.764 | -0.48 | -0.344 | -0.182 | -0.104 | -0.225 | -0.424
14 | TGTCAAAGTTCAAACGTAACGTAAGTATCCACAC | 7.01 | 6.81 | 5.78 | 4.82 | 3 | 5.43 | 8.29 | 7.51 | 5.26 | 7.39
15 | CTAACTAGGTCAAGAGGTCAAAGTCCGCTTCCCG | 6.96 | 6.46 | 6.71 | 5.78 | 2.03 | 6.55 | 10.3 | 8.4 | 7.88 | 8.64
16 | CCGAGTAGGTTATGGGGCATTCAGGCAACGGTGA | 0.255 | 0.351 | -0.0528 | 0.508 | -0.322 | 2.11 | 3.48 | 4.31 | 2.03 | 3.91
17 | AGAATGAGGTTATACGTAGATCAGGGAGGAAAGT | 2.22 | 1.64 | 0.0751 | 1.53 | 0.198 | 3.09 | 1.85 | 2.09 | 0.848 | 1.57
18 | ATATGTAGGTTACATCCGGGCCATTCAGGCTATG | 0.546 | 2.67 | 0.422 | 1.05 | 0.287 | 3.13 | 5.08 | 4.09 | 1.51 | 3.05
19 | CAAACTAGGTCAAGGTTAAAGTCGGTTTGTGCCA | 4.21 | 3.75 | 1.17 | 2.93 | 0.57 | 5.22 | 9.29 | 8.04 | 6.64 | 9.18
20 | TCTCGGAGGATACGAAAGGTCAGAGCTCGACATC | 2.69 | 4.17 | 2.95 | 3.22 | -0.148 | 3.68 | 1.75 | 3.37 | 2.63 | 3.04
21 | CCTATTAGTAGACCATAAGGGCAACCGAAGCTCG | 0.44 | 0.377 | 0.422 | 0.468 | 0.364 | 0.752 | 0.777 | 1.21 | 0.45 | 0.915
22 | TAGCCTAGGTCATGCCGGCCAGTATAGTGTCGGC | 3.44 | 2.68 | 0.0179 | 1.57 | -0.0168 | 3.07 | 1.99 | 2.08 | 0.0348 | 1.34
23 | CGAACTAGGTCAAGGACATTGAATCTCCGCACGC | 3.45 | 2.4 | 0.44 | 1.68 | 0.0209 | 4.43 | 7.54 | 6.28 | 4.19 | 6
24 | CCTGCTAGGTCATGGTCAGCCAATCTACAGTATG | 3.64 | 2.66 | -0.0941 | 1.68 | -0.0584 | 3.49 | 2.75 | 2.89 | 0.768 | 1.98
